Assay results taken from PubChem BioAssay.
Activity calls are given as the source filed them.

Tests used:
Albumin (Bos taurus) = Albumin (Bos taurus) (UniProt P02769); experiment: compounds binding labelled BSA control protein – biochemical, small-molecule microarray, Alexa647 label, 635/667 nm fluorescence, artefact control for SMM control protein annotation, profiling panel (AID 1118); conditions: BSA-A647 binding, fluorescence 635 nm, higher = more signal;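 further: score merges 667 nm emission intensity and signal-to-noise per printed compound spot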
[1] = probe aXIP binding to arrayed compounds – biochemical, NeuroSMM set, 635/667 nm fluorescence, primary screen (AID 1119); conditions: small-molecule microarray, higher = more signal, called active from +8 up or from −8 down;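 further: probe is the protein aXip251-270 applied at 1 µg/mL to compound-printed slides; binding of probe to printed compounds measured as 667 nm fluorescence plus signal to noise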
[2] = probe aNOTCH3 binding on compound microarray – biochemical, small-molecule microarray, 635/667 nm fluorescence, primary screen (AID 1120); conditions: higher = more signal;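 further: probe is a biotin-tagged antibody raised against NOTCH3 rather than NOTCH3 protein; score merges spot fluorescence near 667 nm with spot signal to noise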
[3] = probe aNOTCH2 binding on compound microarray – biochemical, small-molecule microarray, 635/667 nm fluorescence, primary screen (AID 1121); conditions: higher = more signal;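 further: score merges feature fluorescence read at 667 nm with its signal to noise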
[4] = molecular target: Carbonic anhydrase 2 (Homo sapiens) (UniProt P00918); experiment: compounds binding carbonic anhydrase 2 – biochemical, small-molecule microarray, Alexa647-labelled CAII, profiling panel (AID 1122); conditions: CAII-A647 binding fluorescence, higher = more signal
[5] = COS7 lysate on small-molecule microarray, probe aHis, 635 nm (AID 1123); conditions: COS7 cell lysate, fluorescence, higher = more signal;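 further: z-score combines 667nm fluorescence intensity with signal-to-noise per printed compound spot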
[6] = probe aLAP1 signal on lysate-treated microarray – cell lysate, small-molecule microarray, COS7 lysate, primary screen (AID 1124); conditions: probe aLAP1, fluorescence, higher = more signal;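 further: lysate comes from COS7 cells expressing LAP1 and is applied at 0.3 µg/mL; score merges spot fluorescence near 667 nm with signal-to-noise over triplicate slides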
Sam68 (KHDRBS1) = experiment: compounds binding KHDRBS1 protein – biochemical, small-molecule microarray, 635 nm fluorescence, primary screen (AID 1125); conditions: higher = more signal;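 further: score merges 667 nm channel intensity with signal to noise over triplicate slides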
[7] = test system: Chordin-like protein 2 (CHRDL2); experiment: compounds binding chordin-like 2 – biochemical, small-molecule microarray, 635 nm fluorescence, primary screen (AID 1126); conditions: fluorescence 635 nm, higher = more signal;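 further: printed compound slides probed with Chrdl2 protein at 4 µg/mL for 1 h at 4 C; score merges 667 nm emission intensity with signal to noise over three replicate slides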
[8] = molecular target: Concanavalin-A (Canavalia ensiformis) (UniProt P02866); experiment: compounds binding concanavalin A lectin – biochemical, small-molecule microarray, Alexa647 label, 635 nm, artefact control for SMM control protein annotation, primary screen (AID 1127); conditions: ConA-A647 binding fluorescence, higher = more signal;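 further: z combines 667 nm emission intensity with signal-to-noise across three replicate slides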
Chain of Concanavalin-A (Canavalia ensiformis) (P02866 whole entry, looked up): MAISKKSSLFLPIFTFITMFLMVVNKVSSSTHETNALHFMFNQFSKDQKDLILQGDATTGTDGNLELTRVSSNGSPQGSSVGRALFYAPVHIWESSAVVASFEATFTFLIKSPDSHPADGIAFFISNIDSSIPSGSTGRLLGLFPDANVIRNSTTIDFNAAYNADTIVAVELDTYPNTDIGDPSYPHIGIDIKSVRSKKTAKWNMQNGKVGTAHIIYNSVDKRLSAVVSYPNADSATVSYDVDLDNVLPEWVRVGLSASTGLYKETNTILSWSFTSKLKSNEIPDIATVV

Chain of Albumin (Bos taurus) (P02769 whole entry, looked up): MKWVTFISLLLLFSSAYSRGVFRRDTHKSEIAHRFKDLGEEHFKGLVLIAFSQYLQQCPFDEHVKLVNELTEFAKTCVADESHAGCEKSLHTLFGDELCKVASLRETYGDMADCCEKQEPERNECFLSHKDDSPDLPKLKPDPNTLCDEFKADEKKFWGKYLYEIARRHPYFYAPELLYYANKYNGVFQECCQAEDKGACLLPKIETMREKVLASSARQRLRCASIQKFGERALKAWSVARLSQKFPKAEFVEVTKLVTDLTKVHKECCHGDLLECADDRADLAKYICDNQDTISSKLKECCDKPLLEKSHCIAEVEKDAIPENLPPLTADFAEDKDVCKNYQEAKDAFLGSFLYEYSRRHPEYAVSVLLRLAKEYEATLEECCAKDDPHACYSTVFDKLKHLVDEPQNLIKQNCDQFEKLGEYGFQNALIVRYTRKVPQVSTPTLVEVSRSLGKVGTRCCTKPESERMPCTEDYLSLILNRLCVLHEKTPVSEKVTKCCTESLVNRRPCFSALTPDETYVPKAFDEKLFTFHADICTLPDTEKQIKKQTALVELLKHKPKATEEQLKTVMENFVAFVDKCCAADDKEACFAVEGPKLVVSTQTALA

Row | SMILES | composite z-score (Albumin (Bos taurus)) | composite Z-score [1] | composite z-score [2] | composite z-score [3] | composite z-score [4] | composite z-score [5] | composite z-score [6] | composite z-score (Sam68 (KHDRBS1)) | composite z-score [7] | composite z-score [8]
1 | CCCC=C(CCC)[C@@H](NC(=O)c1ccc(C(=O)OC)cc1)c1ccc(C(=O)OC)cc1 | 0.781 | 0.0466 (inactive) | 0.0847 | 0.0522 | 0.203 | 2.45 | 0.718 | 0.417 | 0.031 | 0.251
2 | C=CCN1C(=O)[C@]2(O[C@H](CCO)[C@@H]([Si](C)(C)c3ccc(OC)cc3)[C@@H]2C)c2cc(N3C(=O)c4ccccc4Oc4ccccc43)ccc21 | 0.493 | -0.0467 (inactive) | -0.0328 | -0.125 | 0.467 | 0.506 | 0.199 | 1.11 | -0.175 | 0.91
3 | O=C1N(Cc2ccccc2)c2ccccc2C[C@@]12N=C(c1ccc(OCCCO)cc1)O[C@H]2c1ccccc1 | 0.542 | -0.329 (inactive) | -0.0328 | -0.0664 | 0.183 | 2.47 | -0.0401 | 1.29 | 0.0949 | 1.06
4 | Cc1ccc(S[C@]2(C(=O)NC(C)C)CC(=O)N(Cc3ccccc3)[C@@H]2c2ccc(CO)cc2I)cc1 | -0.437 | -0.0142 (inactive) | -0.229 | -0.227 | 0.784 | 1.79 | 0.532 | 0.636 | -2.55 | -0.639
5 | COc1ccc([Si](C)(C)[C@H]2[C@H](CC(=O)N3CCC[C@H]3CO)O[C@@]3(C(=O)N(Cc4cccc(N5CCCCC5=O)c4)c4ccccc43)[C@@H]2C)cc1 | 0.342 | 0.433 (inactive) | -0.318 | -0.161 | 0.462 | 1.83 | 0.648 | 1.31 | 1.19 | 1.13
6 | CC(C)(C)OC(=O)CC[C@]1(C(N)=O)N=C(c2ccc(OCCCO)cc2)O[C@H]1c1ccccc1N=[N+]=[N-] | 0.426 | 0.59 (inactive) | 0.156 | -0.084 | 0.791 | 1.61 | 0.242 | 0.522 | -0.416 | 0.741
7 | Cc1ccc(S(=O)(=O)N2[C@@H](c3ccccc3)C(C(=O)O)=CC[C@H]2c2ccc(F)cc2)cc1 | 0.458 | 0.615 (inactive) | -0.0044 | -0.116 | 0.893 | 3.31 | 1.72 | 1.18 | -1.09 | -0.177
8 | C[C@H]1C2[C@H](Cc3ccccc3)NC(=O)[C@]23C(=O)N[C@@H](Cc2ccccc2)C(=O)N2CCC[C@H]2C(=O)NC/C=C/CC/C=C/C3[C@@H]2O[C@]12C (stereo not given in full) | 0.688 | -0.571 (inactive) | 0.073 | -0.159 | 0.619 | 0.501 | 0.472 | 0.868 | 0.638 | 0.236
9 | CN(C)CCCCNC(=O)[C@H]1C[C@H]2C(=O)N[C@@H](CCCCN(C)C)C(=O)N2[C@H]1c1ccc(O)cc1 | -0.155 | 0.151 (inactive) | -0.0918 | -0.0262 | 0.518 | -0.28 | 0.224 | -0.093 | 1.15 | 0.224
10 | O=C1NC(=O)C2C1C=CC(C(O)C(O)CO)N2Nc1ccccn1 (stereo not given) | 0.319 | 0.035 (inactive) | 0.0026 | -0.207 | 0.315 | 0.344 | 0.635 | 0.523 | 0.105 | 0.932
11 | C[C@]1(C(=O)O)c2ccccc2C(=O)N(Cc2cc(C(F)(F)F)cc(C(F)(F)F)c2)[C@H]1c1ccc(CO)cc1 | 0.514 | 0.365 (inactive) | 0.0426 | -0.106 | 0.728 | 0.516 | -0.178 | 0.666 | -0.833 | 0.928
12 | COC(=O)C(CC#Cc1ccc2c(c1)[C@]1(C(=O)N2)[C@H](C(=O)NC[C@H](O)c2ccccc2)[C@H]2C(=O)O[C@H](c3ccccc3)[C@H](c3ccccc3)N2[C@@H]1c1ccc(O)cc1)C(=O)OC | 0.41 | 1.05 (inactive) | -0.0932 | -0.126 | 0.683 | 0.84 | -0.177 | -0.165 | -0.275 | 0.188
13 | C#CCN(C(=O)OC(C)(C)C)[C@H](CO)c1ccccc1 | 0.632 | 0.32 (inactive) | -0.0043 | -0.146 | 0.0604 | 0.125 | 0.183 | 0.689 | 0.105 | 0.0388
14 | C=CCC(OC(C)=O)[C@@H]1[C@@H](N(Cc2ccc(-c3ccccc3)cc2)C(=O)Cc2ccc(OC)cc2)c2cc(OCCCO)ccc2N1C(=O)c1ccc2ccccc2c1 (stereo not given in full) | 0.234 | -0.0949 (inactive) | -0.043 | -0.176 | 0.269 | 0.198 | 0.165 | 0.0843 | -0.225 | 0.134
